Test results: PubChem BioAssay (NCATS)
Values joined by “and” are separate entries in the source; they are usually repeats but may differ in a detail not shown here. Equal values may be shown once. Records with an inconclusive call do not appear. Active and inactive are the calls of the source. Calls come from the whole dose curve; as a rule, active = well fitted curve in the direction sought with a large enough effect; inconclusive = small, poorly fitted or top-dose-only effect, or another doubt; inactive = no such curve, though single readings can be large; an effect the other way counts as inactive or inconclusive.

Assay: Viability qHTS for spleen associated tyrosine kinase inhibitor (SYKi) drug resistant MV4-11 cells (AID 1963824); note: nearly all actives have a fitted effect of over 35% in size
Settings: SYKi-resistant MV4-11 viability, CellTiter-Glo, 72 h; series mostly up to 45 µM
Summary of the method: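 CellTiter-Glo luminescence, read 10 min after reagent addition, reports viability after a 72 hr compound exposure. Cells are an MV4-11 line made resistant to SYK inhibition, seeded at 500 per well onto compound-containing plates.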
Potency is the fitted concentration of half-maximal effect.

Structure (SMILES) | Potency
COC(=O)C1=C(C)NC(COC(N)=O)=C(C(=O)OC(C)C)C1c1cccc(Cl)c1Cl (stereo unspecified) | 14.6 µM (active)
COc1cc2c(cc1O)CCN[C@]21CS[C@@H]2c3c(OC(C)=O)c(C)c4c(c3[C@H](COC1=O)N1[C@@H]2[C@H]2c3c(cc(C)c(OC)c3O)C[C@@H]([C@@H]1O)N2C)OCO4 | 0.0015 µM (active)
O=C(NOCCO)c1ccc2cncn2c1Nc1ccc(I)cc1F | 0.105 µM (active)
CC(C)(O)[C@H]1CC[C@@](C)([C@H]2[C@@H](O)C[C@@]3(C)[C@@H]4C[C@H](O[C@@H]5O[C@H](CO)[C@@H](O)[C@H](O)[C@H]5O)[C@H]5C(C)(C)[C@@H](O[C@@H]6OC[C@@H](O)[C@H](O)[C@H]6O)CC[C@@]56C[C@@]46CC[C@]23C)O1 | inactive
C[C@H](NC(=O)/C(C#N)=C/c1cccc(Br)n1)c1ccccc1 | 2.95 µM (active)
COC(=O)C1=C(C)NC(C)=C(C(=O)OC)C1c1ccccc1[N+](=O)[O-] | 11.9 µM (active)
NS(=O)(=O)OC[C@@H]1C[C@@H](n2ccc3c(N[C@H]4CCc5ccccc54)ncnc32)C[C@@H]1O | 73.1 nM (active) and 82 nM (active) and 74.2 nM (active)
Oc1ccc(O)cc1 | 13.3 µM (active)
CC(=O)C1CCC2C3CCC4=CC(=O)CCC4(C)C3CCC12C (stereo unspecified) | 9.34 µM (active)
Nc1ccc(C(=O)NCC(=O)O)cc1 | inactive
CCCCCCCCCCCC[N+](C)(C)Cc1ccccc1 | 9.44 µM (active)

Assay: Cellular viability qHTS for adrenocortical cancer (ACC) cell line NCI-H295R (AID 1963990); note: nearly all actives have a fitted effect of over 60% in size
Settings: CellTiter-Glo ATP luminescence, 48 h; series mostly up to 46.1 µM
Summary of the method: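 IC50 and maximal efficacy derive from four-parameter logistic modelling of titration curves, with reads scaled between DMSO-only wells (0%) and doxorubicin hydrochloride (100% inhibition). Compounds spanned up to 46 uM over 48 h.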

Structure (SMILES) | Potency
O=S(=O)(c1cccc2c(I)cccc12)N1CCCNCC1 | 25.1 µM (active)
N#Cc1ccc(-c2c(-c3ncn[nH]3)sc(N3CCOCC3)c2C#N)c(F)c1 | 4.47 µM (active)
CCOC(=O)c1ccc(N)cc1 | inactive
CCCCNc1ncc2c(-c3ccc(CN4CCN(C)CC4)cc3)cn(C3CCC(O)CC3)c2n1 (stereo unspecified) | 6.31 µM (active)
CCCS(=O)(=O)c1nc(NC2CC2)cc(-c2ccc3c(ccn3C3CC(C)(C)NC(C)(C)C3)c2)n1 | 2.18 µM (active)
COC1(c2sc3c(N4CCOCC4)nc(-c4cnc(N)nc4)nc3c2C)COC1 | 0.501 µM (active)
CCS(=O)(=O)CCn1c([N+](=O)[O-])cnc1C | 25.9 µM (active)
CCCC(CCC)C(=O)Nc1ccn([C@@H]2O[C@H](CO)[C@@H](O)C2(F)F)c(=O)n1 | inactive
CNC(=O)Cn1cc(-c2ccc3c(c2)C(F)CC32NC(=O)N(CC(=O)N(Cc3ccc(F)cc3)C(C)C(F)(F)F)C2=O)cn1 (stereo unspecified) | inactive
O=C(O)CCCC[C@@H]1SC[C@@H]2NC(=O)N[C@@H]21 | inactive
O=C(Nc1ncc(SCCN2CCCC2)s1)[C@]1(c2ccc(S(=O)(=O)C3CC3)cc2)C[C@H]1C1CCCCC1 | 7.08 µM (active)
CC#C[C@@H](CC(=O)O)c1ccc(OCc2cccc(-c3ccc(C(F)(F)F)cc3)c2)cc1 | 31.6 µM (active)
Cc1c[nH]c(/C=C2\C(=O)Nc3ccccc32)c1CCC(=O)O | inactive
Nc1cc(-c2ccncc2)c[nH]c1=O | inactive
COc1cc(C(=O)NC2CCCNC2)cc(OC)c1OC (stereo unspecified) | inactive
COC(=O)C1=C(C)NC(C)=C(C(=O)O[C@@H]2CCCN(Cc3ccccc3)C2)[C@@H]1c1cccc([N+](=O)[O-])c1 | 23.1 µM (active)
CCN(CC)CCOc1ccc(/C(=C(\Cl)c2ccccc2)c2ccccc2)cc1 | 7.31 µM (active)
CN(C)/C(N)=N/C(=N)N | inactive
CCCCCCCCCCOCC(O)CN (stereo unspecified) | 18.4 µM (active)
C[C@@H]1C[C@H](N)C[C@H](c2ccncc2NC(=O)c2ccc(F)c(-c3c(F)cccc3F)n2)C1 | 28.2 µM (active)

Structure (SMILES) | Potency
C=CC[C@@H]1/C=C(\C)C[C@H](C)C[C@H](OC)[C@H]2O[C@@](O)(C(=O)C(=O)N3CCCC[C@H]3C(=O)O[C@H](/C(C)=C/[C@@H]3CC[C@@H](O)[C@H](OC)C3)[C@H](C)[C@@H](O)CC1=O)[C@H](C)C[C@@H]2OC | inactive
CN(C)Cc1cccc(N=C(c2ccccc2)c2c(O)[nH]c3cc(C(N)=O)ccc23)c1 | inactive
CCOc1cc2ncc(C#N)c(Nc3ccc(OCc4ccccn4)c(Cl)c3)c2cc1NC(=O)/C=C/CN(C)C | 2 µM (active)
N#C/C(=C\c1ccc(O)c(O)c1)C(=O)NCc1ccccc1 | inactive
CCN1/C(=C/C=C/c2sc3ccccc3[n+]2CC)Sc2ccccc21 | 10 µM (active)
CCO[C@@H]1O[C@H](C(COCc2ccccc2)OCc2ccccc2)[C@H](OCc2ccccc2)[C@H]1O (stereo partly specified) | 23.1 µM (active)
Cc1[nH]c(/C=C2\C(=O)Nc3ccc(F)cc32)c(C)c1C(=O)NCCN1CCCC1 | 10.1 µM (active)
COc1ccc(S(=O)(=O)N(CCO)c2ccccc2CN(C)C/C=C/c2ccc(Cl)cc2)cc1 | 12.6 µM (active)
CC(=O)c1cc2c(o1)C(=O)c1ccccc1C2=O | 0.891 µM (active)
COC(=O)C1=C(C)NC(COC(N)=O)=C(C(=O)OC(C)C)C1c1cccc(Cl)c1Cl (stereo unspecified) | 20.6 µM (active)
COc1cc2c(cc1O)CCN[C@]21CS[C@@H]2c3c(OC(C)=O)c(C)c4c(c3[C@H](COC1=O)N1[C@@H]2[C@H]2c3c(cc(C)c(OC)c3O)C[C@@H]([C@@H]1O)N2C)OCO4 | 0.0094 µM (active)
O=C(NOCCO)c1ccc2cncn2c1Nc1ccc(I)cc1F | inactive
CC(C)(O)[C@H]1CC[C@@](C)([C@H]2[C@@H](O)C[C@@]3(C)[C@@H]4C[C@H](O[C@@H]5O[C@H](CO)[C@@H](O)[C@H](O)[C@H]5O)[C@H]5C(C)(C)[C@@H](O[C@@H]6OC[C@@H](O)[C@H](O)[C@H]6O)CC[C@@]56C[C@@]46CC[C@]23C)O1 | inactive
C[C@H](NC(=O)/C(C#N)=C/c1cccc(Br)n1)c1ccccc1 | 28.2 µM (active)
COC(=O)C1=C(C)NC(C)=C(C(=O)OC)C1c1ccccc1[N+](=O)[O-] | 9.2 µM (active)
NS(=O)(=O)OC[C@@H]1C[C@@H](n2ccc3c(N[C@H]4CCc5ccccc54)ncnc32)C[C@@H]1O | 0.708 µM (active)
Oc1ccc(O)cc1 | inactive
CC(=O)C1CCC2C3CCC4=CC(=O)CCC4(C)C3CCC12C (stereo unspecified) | inactive
Nc1ccc(C(=O)NCC(=O)O)cc1 | inactive
CCCCCCCCCCCC[N+](C)(C)Cc1ccccc1 | 29.1 µM (active)
